According to PubChem BioAssay:

molecular target: Pro-neuregulin-1, membrane-bound isoform (Homo sapiens) (UniProt Q02297); assay: NRG1 binders on small-molecule microarrays, primary screen, psychiatric disease protein project, biochemical, small-molecule microarray, fluorescence 635/667 (AID 1075); conditions: NRG1 binding, 635 nm fluorescence, higher = more signal;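 also: score combines 667 nm spot fluorescence with signal to noise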
Sequence (Q02297 whole entry, looked up, canonical isoform): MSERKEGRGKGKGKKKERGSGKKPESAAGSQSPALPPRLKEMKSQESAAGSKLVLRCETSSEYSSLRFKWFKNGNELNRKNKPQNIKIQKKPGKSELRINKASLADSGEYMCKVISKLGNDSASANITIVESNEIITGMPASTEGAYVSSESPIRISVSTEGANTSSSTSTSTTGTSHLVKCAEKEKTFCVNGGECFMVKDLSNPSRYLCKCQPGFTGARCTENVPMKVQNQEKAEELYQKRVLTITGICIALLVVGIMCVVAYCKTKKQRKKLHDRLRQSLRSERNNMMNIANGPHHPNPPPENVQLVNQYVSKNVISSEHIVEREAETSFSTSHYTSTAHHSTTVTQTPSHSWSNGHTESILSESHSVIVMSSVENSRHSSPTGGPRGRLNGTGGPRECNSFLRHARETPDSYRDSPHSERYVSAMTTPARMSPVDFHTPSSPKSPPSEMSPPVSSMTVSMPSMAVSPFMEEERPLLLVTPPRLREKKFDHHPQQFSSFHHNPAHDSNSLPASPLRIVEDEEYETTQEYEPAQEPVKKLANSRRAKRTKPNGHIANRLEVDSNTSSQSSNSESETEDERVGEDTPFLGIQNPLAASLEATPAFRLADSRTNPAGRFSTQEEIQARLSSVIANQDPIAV

First: CC(C)C(=C=CC[C@@H](O)c1ccccc1OCCO)C[C@@H](O)c1cc(Cl)cc(Cl)c1O
Second: COCCOC(=O)N1C(=O)[C@@]2(c3cc(C#CC4(O)CCCCCC4)ccc31)[C@H](c1ccc(OCCO)cc1)N1[C@H](c3ccccc3)[C@H](c3ccccc3)OC(=O)[C@H]1[C@@H]2C(N)=O
The composite z-score of the first is higher: 1.48 for the first, 1.32 for the second.

First: COc1ccc(C#Cc2ccc3c(c2)[C@]2(C(=O)N3)[C@H](C(=O)Nc3nc4ccccc4s3)[C@H]3C(=O)O[C@H](c4ccccc4)[C@H](c4ccccc4)N3[C@@H]2c2ccc(OCCO)cc2)cc1
Second: COc1ccc(CCNC(=O)[C@@]2(C)c3ccccc3C(=O)N(Cc3cc(C(F)(F)F)cc(C(F)(F)F)c3)[C@H]2c2ccc(CO)cc2)cc1
The composite z-score of the first is lower: 1.31 for the first, 1.73 for the second.

Compared with `CC(=O)n1cc(C(O)C2C=CC3C(=O)N(c4ccccc4)C(=O)C3N2Nc2ccccc2F)c2ccccc21` (stereo unspecified), `COc1cc2c(cc1O)C(c1ccc(CN3CCCC3)cc1)N(Cc1ccc([N+](=O)[O-])o1)CC2` (stereo unspecified) is higher in composite z-score: 1.69 for the first, 2.15 for the second.

tested on: Neuregulin-1 EGF-like domain; assay: binders of neuregulin-1 EGF-like domain, primary screen, biochemical, small-molecule microarray, 635 nm fluorescence (AID 1081); conditions: small-molecule microarray binding, higher = more signal;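 also: binding of the protein to compounds printed on small-molecule microarray slides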

First: O=C1C2C=CC(C(O)c3ccc([N+](=O)[O-])cc3)N(Nc3ccccc3)C2C(=O)N1c1ccccc1 (stereo unspecified)
Second: O=C1C2C=CC(C(O)c3cccs3)N(Nc3ccccc3)C2C(=O)N1c1ccccc1 (stereo unspecified)
The composite z-score of the first is higher: 1.25 for the first, 0.964 for the second.

Going from `CC(=O)NCCCC[C@@H]1NC(=O)[C@H]2C[C@@H](C(=O)NCCCCCC[N+](C)(C)C)[C@@H](c3ccc(O)cc3)N2C1=O` to `CN(C)CCCC[C@@H]1NC(=O)[C@@H]2C[C@H](C(=O)NCCCCCCNC(=O)CS)[C@H](c3cccc(OCCO)c3)N2C1=O`, the composite z-score falls from 1.41 to 0.838.

First: CCCC[C@H]1OB(O)C[C@H]2C1=C(COC)C[C@H]1C(=O)C=CC(=O)[C@H]12
Second: CN(C)CCCC[C@@H]1NC(=O)[C@H]2C[C@@H](C(=O)NCc3ccc(F)cc3)[C@@H](c3ccc(O)cc3)N2C1=O
The composite z-score of the first is lower: -0.0265 for the first, 1.25 for the second.

First: C[C@@H](OCc1ccccc1)C1NC(=O)[C@@]23C(=O)N[C@@H](Cc4ccccc4)C2[C@H](C)[C@@]2(C)O[C@H]2C3/C=C/C/C=C\CNC(=O)[C@H](Cc2ccccc2)NC1=O (stereo partly specified)
Second: O=C1N(CCS(=O)(=O)c2ccccc2)c2ccccc2[C@@H]2OC(c3ccc(OCCCO)cc3)=N[C@]12CCS(=O)(=O)c1ccccc1
The composite z-score of the first is lower: 0.438 for the first, 1.28 for the second.

First: C=CCC(OC(C)=O)[C@@H]1[C@@H](N(Cc2ccc(-c3cccc(C(F)(F)F)c3)o2)C(=O)c2cccc3ccccc23)c2cc(OCCCO)ccc2N1C(=O)c1ccc2ccccc2c1 (stereo partly specified)
Second: C=CCC(OC(C)=O)[C@@H]1[C@@H](N(Cc2cccc3ccccc23)C(=O)c2cccc3ccccc23)c2cc(OCCCO)ccc2N1C(=O)Cc1ccc2ccccc2c1 (stereo partly specified)
The composite z-score of the first is higher: -0.332 for the first, -0.648 for the second.

Compared with `COCCn1c(C(=O)N2CCCC2)cc2c1C[C@H]1CN(C(=O)c3ccccc3)[C@@](Cc3ccccc3)(C(=O)OC)[C@@H]21`, `COC(=O)[C@@]1(Cc2ccc(OC)cc2)[C@H]2c3cc(C(=O)N4CCCC4)n(CCc4ccc(OC)c(Br)c4)c3C[C@H]2CN1C(=O)c1ccccc1` is higher in composite z-score: 1.42 for the first, 1.44 for the second.

First: C=CC[C@@]12N=C(c3ccc(OCCCO)cc3)O[C@@H]1c1ccccc1N(Cc1ccccc1)C2=O
Second: [N-]=[N+]=Nc1ccccc1[C@@H]1OC(c2ccc(OCCCO)cc2)=N[C@]1(Cc1ccccc1)C(N)=O
The composite z-score of the first is higher: 1.31 for the first, 0.884 for the second.

Going from `C[C@]1(C(=O)NCC(F)(F)F)c2ccccc2C(=O)N(Cc2ccc(OC(F)(F)F)cc2)[C@H]1c1ccc(CO)cc1` to `COc1ccc(CCNC(=O)[C@@]2(C)c3ccccc3C(=O)N(Cc3cc(C(F)(F)F)cc(C(F)(F)F)c3)[C@H]2c2ccc(CO)cc2)cc1`, the composite z-score rises from 0.531 to 1.3.

Going from `C=CC[C@]1(C(=O)N(C)C)COC(c2ccc(OCCCO)cc2)=N1` to `[N-]=[N+]=NCc1ccccc1C[C@]1(C(=O)O)COC(c2ccc(OCCCO)cc2)=N1`, the composite z-score falls from 1.42 to 0.0238.

First: O=C1O[C@@H](c2ccccc2)[C@@H](c2ccccc2)N2[C@@H](c3ccc(O)cc3)[C@]3(C(=O)Nc4ccc(C#CC5=CCCCC5)cc43)[C@@H](C(=O)N3CCCCCCC3)[C@H]12
Second: COCCOC(=O)N1C(=O)[C@@]2(c3cc(C#CC4(O)CCCCCC4)ccc31)[C@H](c1ccc(OCCO)cc1)N1[C@H](c3ccccc3)[C@H](c3ccccc3)OC(=O)[C@H]1[C@@H]2C(N)=O
The composite z-score of the first is higher: 1.3 for the first, 1.14 for the second.

First: CCCCC(=C=CC[C@@H](O)c1cccc(OCCO)c1)C[C@@H](O)COCc1ccccc1
Second: CC(C)C(=C=CC[C@@H](O)c1ccccc1OCCO)C[C@@H](O)c1cc(Cl)cc(Cl)c1O
The composite z-score of the first is lower: -0.0821 for the first, 1.19 for the second.

First: COC(=O)[C@]1(CO)N=C(c2ccc(OCCCO)cc2)O[C@@H]1c1ccccc1CN=[N+]=[N-]
Second: CCOC(=O)C[C@H]1[C@H](OC(=O)c2ccc(-c3ccccc3)cc2)[C@@H](NC(=O)CC(C)C)c2cc(OCCCO)ccc2N1C(=O)Cc1ccc(OC)cc1
The composite z-score of the first is higher: 1.16 for the first, -0.023 for the second.

First: COc1ccc(NN2C(C(O)c3cc(C(F)(F)F)cc(C(F)(F)F)c3)C=CC3C(=O)N(C4CCCCC4)C(=O)C32)cc1 (stereo unspecified)
Second: CC(=O)n1cc(C(O)C2C=CC3C(=O)N(c4ccccc4)C(=O)C3N2Nc2ccccc2F)c2ccccc21 (stereo unspecified)
The composite z-score of the first is higher: 1.11 for the first, 1.02 for the second.

Compared with `CCCC=C(CCC)[C@@H](NC(=O)c1ccccc1)c1ccc(C(=O)OC)cc1`, `C=C(COC)/C(=C/C[C@@H](OC(C)=O)c1ccccc1OCCO)c1cc(C(=O)OC)ccc1OC` is lower in composite z-score: 1.19 for the first, 1.09 for the second.

First: CO[C@H]1O[C@H](CO)[C@@H](OC(=O)Nc2ccc(C(F)(F)F)cc2)[C@H](OC(=O)Nc2ccccc2-c2ccccc2)[C@@H]1OC(=O)Nc1ccccc1-c1ccccc1
Second: CO[C@H]1O[C@H](CO)[C@@H](OC(=O)Nc2ccc(C(F)(F)F)cc2)[C@H](OC(=O)Nc2ccccc2-c2ccccc2)[C@H]1OC(=O)Nc1ccccc1-c1ccccc1
The composite z-score of the first is lower: 1.29 for the first, 1.36 for the second.

First: CCOC(=O)C[C@H]1[C@H](OC(=O)c2cc3ccccc3oc2=O)[C@@H](NC(=O)C2CCCCC2)c2cc(OCCCO)ccc2N1C(=O)Cc1ccc(OC)cc1
Second: COc1ccc(C#Cc2ccc3c(c2)[C@]2(C(=O)N3)[C@H](C(=O)Nc3nc4ccccc4s3)[C@H]3C(=O)O[C@H](c4ccccc4)[C@H](c4ccccc4)N3[C@@H]2c2ccc(OCCO)cc2)cc1
The composite z-score of the first is lower: 0.72 for the first, 1.08 for the second.

First: N#Cc1ccc(C(O)C2C=CC3C(=O)NC(=O)C3N2Nc2ccccn2)cc1 (stereo unspecified)
Second: COc1cc2c(cc1O)C(c1ccc(CN3CCCC3)cc1)N(Cc1ccc([N+](=O)[O-])o1)CC2 (stereo unspecified)
The composite z-score of the first is lower: 0.511 for the first, 0.936 for the second.

With `CCOC(=O)C1=C(C(=O)OCC)N(S(=O)(=O)CC[Si](C)(C)C)[C@H](c2ccccc2)CC1` the composite z-score was 0.884.
